40 molecules from PubChem BioAssay (Tox21) can be followed below.

Records with an inconclusive call do not appear. Unmarked numbers belong to inactive results. Calls come from the whole dose curve; as a rule, active = well fitted cell-killing curve with a large enough effect in the repeat runs (not every such curve was filed as active); inconclusive = weak or mixed curves, or effect the other way; inactive = no such curve, though single readings can be large or run the other way.
% is set by controls: 0 for no effect and ±100 for the full control effect.

The assay is described as follows: qHTS assay to identify small molecule antagonists of the farnesoid-X-receptor (FXR) signaling pathway - cell viability counter screen (AID 743221). Note: nearly all actives have a fitted effect of over 50% in size. As to conditions: FXR-bla HEK293T viability, CellTiter-Glo luminescence, 16 h; series mostly up to 62.6 µM; activity change, negative = cytotoxicity: at the top concentration. The source says:
National Center for Advancing Translational Sciences [NCATS]
NIH Chemical Genomics Center [NCGC]
U.S. Environmental Protection Agency [EPA]
National Institutes of Environmental Health Sciences [NIEHS]
National Toxicology Program [NTP]
U.S. Food and Drug Administration [FDA]
The farnesoid-X-receptor (FXR), a nuclear hormone receptor, is highly expressed in liver, intestine, kidney and adrenal cortex. Natural ligands of FXR are the bile acids (Cholic acid, Chenodeoxy cholic acid etc). FXR is an important regulator of diverse metabolic pathways, including the bile acid homeostasis, lipid and glucose metabolisms. FXR regulates the expression of target genes by binding either as a monomer or as a heterodimer with the retinoid X receptor (RXR). Numerous studies have reported that FXR exerts protective function during cholestasis, diabetes, liver regeneration, and cancer. To identify compounds that inhibit FXR signaling, GeneBLAzer FXR-UAS-bla HEK 293T cell line (Invitrogen, Carlsbad, CA) containing a beta-lactamase reporter gene under the control of a UAS response element was used to screen the Tox21 10K compound library. The cytotoxicity of the Tox21 compound library against the FXR-bla cell line was tested in parallel by measuring the cell viability using CellTiter-Glo assay in the same wells.
Tox21 Assay Protocol Summary:
FXR-bla cells were dispensed at 5000 cells/5uL/well in 1536-well black wall/clear bottom plates using a Multidrop Combi (Thermo Fisher Scientific, Waltham, MA) dispenser. After the assay plates were incubated at 37 C and 5% CO2 for 5 h, 23 nL of compounds dissolved in DMSO, positive controls or DMSO only was transferred to the assay plate by a Pintool station (Kalypsys, San Diego, CA), followed by addition of 1 uL Chenodeoxycholic acid (50 uM, final concentration in the wells). The assay plates were incubated at 37C for 16 h. After 1 uL of LiveBLAzerTM B/G FRET substrate was added using a Bioraptr Flying Reagent Dispenser (FRD) workstation (Beckman Coulter, Indianapolis, IN), the plates were incubated at room temperature for 2 h, and fluorescence intensity was measured by an Envision plate reader (PerkinElmer, Shelton, CT). For cell viability readout that measures cytotoxicity, 4uL/well of CellTiter-Glo reagent was added into the assay plates using a Bioraptr FRD. After 30 min incubation at room temperature, the luminescence intensity in the plates was measured using a ViewLux plate reader (PerkinElmer).
On to `O=c1[nH]nc(-c2ccc([N+](=O)[O-])o2)o1`, for which the “activity change, negative = cytotoxicity” value is -4.74%.

In the case of `CCCCOc1ccc(N)cc1`, the “activity change, negative = cytotoxicity” value is 8.58%.

For `C=CC(C)CCC=C(C)C` (stereo not given), the “activity change, negative = cytotoxicity” value was 3.62%.

In the case of `CC(C)=CCCC(C)C=O` (stereo not given), the “activity change, negative = cytotoxicity” value was -16.8%.

For `O=C(Cl)c1cc(Cl)cc(Cl)c1`, the “activity change, negative = cytotoxicity” value is 4.36% [at 81.1 µM].

Turning to `O=Cc1ccc([N+](=O)[O-])cc1`, the “activity change, negative = cytotoxicity” value was -4.18% [at 81.1 µM].

Regarding `Cc1cc(SC2=C(O)C[C@@](CCc3ccc(N)cc3)(C(C)C)OC2=O)c(C(C)(C)C)cc1CO`, the “activity change, negative = cytotoxicity” value was -2.93%.

As to `CC(C)(C)N`, the “activity change, negative = cytotoxicity” value was 0.0567%.

For `Cc1cc(C)c(C)c(O)c1`, the “activity change, negative = cytotoxicity” value is -5.21%.

For `CC(C)(C)c1ccc(CCC=O)cc1`, the “activity change, negative = cytotoxicity” value was 4.99%.

For `O=S(=O)(O)c1cc(Cl)c(Cl)cc1Cl`, the “activity change, negative = cytotoxicity” value is -17.6%.

With `CO[C@@H]1COCC[C@@H]1N[C@@H]1CC[C@@](C(=O)N2CCc3ncc(C(F)(F)F)cc3C2)(C(C)C)C1`, the “activity change, negative = cytotoxicity” value is -9.21%.

As to `C1CCN(CN2CCCCC2)CC1`, the “activity change, negative = cytotoxicity” value was 4.56%.

On to `CC(=O)CC/C=C(\C)CC/C=C(\C)CC/C=C(\C)CCC=C(C)C`, for which the “activity change, negative = cytotoxicity” value was -1.3%.

As to `OCC(O)c1ccccc1` (stereo not given), the “activity change, negative = cytotoxicity” value was -0.192%.

With `Cc1ccc(NC=O)c(C)c1`, the “activity change, negative = cytotoxicity” value was 2.45%.

With `Cc1c(N=C=O)cccc1N=C=O`, the “activity change, negative = cytotoxicity” value was 0.656% [at 81.1 µM].

As for `O=C1OC(=O)C2CC=CCC12` (stereo not given), the “activity change, negative = cytotoxicity” value was 0.0295% [at 81.1 µM].

`CC(=O)Nc1ccccc1O`: the “activity change, negative = cytotoxicity” value is 5.74%.

Regarding `Cc1ccc(Cl)c(OCC(O)CNC(C)(C)C)c1` (stereo not given), the “activity change, negative = cytotoxicity” value was -1.19%.

On to `CCCC(=O)OCc1ccccc1`, for which the “activity change, negative = cytotoxicity” value is -3.5%.

Take `COc1ccc(/C=C/S(=O)(=O)NC(=O)c2ccc(C)cc2Cl)cc1`: the “activity change, negative = cytotoxicity” value was -15.8%.

With `CCCCOC(=O)CC#N`, the “activity change, negative = cytotoxicity” value is -0.87% [at 81.1 µM].

For the molecule `CC(C)=CCC/C(C)=C/C=N/O`, the “activity change, negative = cytotoxicity” value is -13.8%.

For the molecule `CCCC1CCOC(C)S1` (stereo not given), the “activity change, negative = cytotoxicity” value was 16%.

As for `C=CC(=O)NC(C)(C)C`, the “activity change, negative = cytotoxicity” value was 12.9%.

With `S=c1[nH][nH]c(=S)s1`, the “activity change, negative = cytotoxicity” value was 7.47%.

Take `CC(=O)S[C@H](C(=O)N[C@H]1Cc2ccccc2[C@H]2CCC[C@@H](C(=O)O)N2C1=O)C(C)C`: the “activity change, negative = cytotoxicity” value was -12.5%.

Turning to `COc1ccc(CN(CCN(C)C)c2ncccn2)cc1`, the “activity change, negative = cytotoxicity” value was -8.29%.

Regarding `O=C(Cl)c1ccc(F)c(Cl)c1`, the “activity change, negative = cytotoxicity” value was -3.38%.

Turning to `COc1ccc(C(=O)c2ccc(C)cc2)c(O)c1`, the “activity change, negative = cytotoxicity” value was 1.2% [at 81.1 µM].

Turning to `CC1(C)[C@@H]2CC[C@]3(C2)[C@@H]1C(=O)CCC3(C)C`, the “activity change, negative = cytotoxicity” value was -5.34%.

In the case of `CCC(CC)C(=O)O`, the “activity change, negative = cytotoxicity” value was 19.1%.

Take `FC(F)(Cl)C(F)(Cl)Cl`: the “activity change, negative = cytotoxicity” value was -6.65%.

As for `C=CC(O)CCCCC` (stereo not given), the “activity change, negative = cytotoxicity” value was -2.15%.

In the case of `CCCOC(C)=O`, the “activity change, negative = cytotoxicity” value is 14.9%.

With `NC(=O)c1ccccc1`, the “activity change, negative = cytotoxicity” value was 4.37% [at 81.1 µM].

As for `C/C(=C\C(C)CC(C)CC(C)C)C1CC(=O)OC1=O` (stereo not given), the “activity change, negative = cytotoxicity” value was 2.06%.

As to `O=c1[nH][nH]c2ccccc12`, the “activity change, negative = cytotoxicity” value was 6.22% [at 81.1 µM].

For `O=C(OCCN1CCOCC1)c1cccnc1Nc1cccc(C(F)(F)F)c1`, the “activity change, negative = cytotoxicity” value is -5.23%.
